In the library only some 6.2% were active in any assay of this set; here they are far more common.
Marburg entry inh = inhibitors of Marburg virus binding or cell entry; Marburg virus pseudotyped entry inhibition, cell reporter; Potency, µM (titrated, usually from 37.8 µM), for inactives: at the highest dose activity change, negative = inhibition, most hits filed as inhibitors; hit rate 1.8% among 300,000; calls by dose curve; tested in HEK293 cells; further: potency means the concentration at half of the fitted maximal effect
LASV entry inh = inhibitors of Lassa virus binding or cell entry | Lassa virus pseudotype entry inhibition, cell reporter | Potency, µM (series often up to 37.9 µM), for the others: at the highest dose activity change, negative = inhibition, actives largely listed as inhibitors | hit rate 1.2% among 300,000 | AID 540256; calls by dose curve; tested in HEK293 cells; further: potency means the concentration at half of the fitted maximal effect; nearly all actives have a fitted effect of over 50% in size
FMDV antiviral = antivirals against foot and mouth disease virus; FMDV antiviral cell-based qHTS; hit rate 1.2% among 410,000; Potency, µM (highest dose often 57.9 µM), without a hit: top-dose activity change, negative = inhibition, actives largely listed as inhibitors; calls by dose curve; tested in HEK293T cells; further: read-out not given here; potency means the concentration at half of the fitted maximal effect; nearly all actives have a fitted effect of over 45% in size
HCMV antiviral = inhibitors of human cytomegalovirus. hit rate 4.5% among 410,000. activity change, negative = inhibition, % at 57.5 µM. HFF cells, HCMV-luciferase reporter, 72 h; hits give low values; in the data active means activity change below about -60%; inconclusive means no clear call, values can overlap the other calls; inactive means above about -39%
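Luciferase read-out from HCMV-luciferase-infected HFFs (MOI 1 PFU/cell) 72 h post infection at 37C; compounds added after 16 h cell attachment; activity normalized between buffer-only basal and Salinomycin (10uM) inhibitor controls.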
The depositor's hits bear a star; ? = inconclusive; . = not tested or not shown; ! = not active in a repeat; [ ] = dose if it differs, or a comment. On the % scale 0 is the no-effect control and ±100 the full control effect.

SMILES	Marburg entry inh	LASV entry inh	FMDV antiviral	HCMV antiviral
COc1ccccc1-n1c(SCC(=O)c2ccc(O)cc2O)nc2cc([N+](=O)[O-])ccc21	2.2µM*	4%	?	134
COc1cc(OC)cc(C(=O)NCC2CCN(C(=O)C(=O)c3cccs3)CC2)c1	.	.	.	8
CCOc1ccccc1NC(=O)C(=O)Nc1ccc2nc3n(c(=O)c2c1)CCCCC3	4%[46.1 µM]	25%[46.1 µM]	?	-3
CCc1cccc(C)c1NC(=O)c1cc(S(=O)(=O)NCc2ccccc2Cl)ccc1F	.	-2%[46.1 µM]	-8%	?
COc1ccc2ccccc2c1/C=N/NC(=O)c1cccc(Br)c1	0%	-11%	0%	-67*
c1ccc(-n2nnnc2Sc2ncnc3sc4c(c23)CCCC4)cc1	?	?	28µM*	-7
CC1(C)CC(=O)C2=C(C1)N=C1c3ccccc3C(=O)C1C2c1ccc(Cl)cc1 (stereo unspecified)	?	?	?	-71*
COc1ccc(CC(=O)Nc2nc(C)cs2)cc1OC	?	-1%	-4%	-70*
O=C(CSc1nccn1C1CCCC1)Nc1cccc(F)c1	.	0%[46.1 µM]	51%	-15
COc1cccc([C@@H]2Oc3ccc(OC)cc3C[C@@H]2OC(=O)N[C@H]2CCCc3ccccc32)c1	3%[14.2 µM]	.	.	.
CCOC(=O)[C@]12Cc3cc(Cl)ccc3[C@H]1N(C(C)C)C(=O)c1ccccc12	.	.	10µM*	-99*
CN(C(=S)NC(=O)C12CC3CC(CC(C3)C1)C2)c1ccc(O)cc1	.	.	13%	-61*
CCC(Nc1ccc(-c2nc(-c3cccnc3)no2)cc1[N+](=O)[O-])c1ccccc1 (stereo unspecified)	-1%[46.1 µM]	-12%[46.1 µM]	0%	-21
Cc1cccc(NC(=O)c2cc(-c3ccccn3)nc3ccccc23)c1C	?	?	14µM*	-37
COc1cccc(CNCCCSc2nnnn2C)c1	4%[46.1 µM]	5%[46.1 µM]	-4%	10
COc1cc2c(O)c3c(c(-c4ccc5c(c4)OCO5)c2cc1OC)C(=O)OC3	2.3µM*	3.7µM*	.	-96*
Cc1cc(NC(=O)COC(=O)c2cccc(O)c2)no1	.	.	14%	-65*
CCc1ccc(NC(=O)CSc2nc3ccccc3c(=O)n2CCCC(=O)N2CCCC2)cc1	9.2µM*	26µM*	19%	-66*
Cc1ccc(S(=O)(=O)N2CCOCC2)cc1NC(=O)c1cc(-c2ccccn2)nc2ccccc12	.	.	-18%	-70*
FC(F)(F)c1ccc(CN2C[C@@H]3C(c4ccc(C(F)(F)F)cc4)C4(c5cccnc5)CC3(C4)[C@H]2c2ccccc2)cc1 (stereo partly specified)	.	.	?	-73*
N#C/C(=C\c1ccc(O)cc1)C(=O)O	.	.	-13%	-73*!
Cc1ccc(N(C(=O)COc2ccccc2C)S(=O)(=O)c2ccc(Cl)cc2)cc1	.	?	-6%	-6
CCc1ccc(C(=O)Cn2ncc(Cl)c(Cl)c2=O)cc1	?	?	?	-107*
Cc1nn(-c2ccccc2)c(Cl)c1C1C(C#N)=C(N)Oc2c1c(C)nn2-c1ccccc1 (stereo unspecified)	-12%[46.1 µM]	7%	?	.
N#CCc1ccc(NS(=O)(=O)c2ccc(C3CCCCC3)cc2)cc1	?	0%	33%	-64*
SMILES	Marburg entry inh	LASV entry inh	FMDV antiviral	HCMV antiviral
O=C(Nc1ccc(C(F)(F)F)cc1)c1cccn(Cc2ccc3c(c2)OC(F)(F)O3)c1=O	?	-12%	?	-98*
O=C(Oc1ccnc2cc(Cl)ccc12)N1CCOCC1	-9%	-22%	-17%	-76*
Cn1cccc1C(=O)OCC(=O)NCc1ccc2c(c1)OCO2	.	.	35%	-5
COc1ccc(S(=O)(=O)N2CCN(Cc3ccccc3)CC2)c(C)c1	.	.	-25%	-21
Cc1cccc(NC(=O)/C(C#N)=C/c2ccc(C)o2)c1	.	9%[46.1 µM]	24%	80
CCOc1ccc(C(=O)c2cnc3ccc(Cl)cc3c2S(=O)(=O)c2ccc(C)cc2)cc1	?	.	?	12
COC(=O)c1cccc(C23CC4(C2)[C@H](CN(Cc2ccc(C(F)(F)F)cc2)[C@@H]4c2ccccc2)C3c2ccc(C(F)(F)F)cc2)c1 (stereo partly specified)	.	.	0%	-94*
CN(C)CCNC(=O)c1cccc(-c2cnc3c(NC=O)cc(-c4ccc(C(=O)N5CCOCC5)cc4)cn23)c1	.	.	-14%	-64*
CC(NCCC(c1ccccc1)c1ccccc1)c1ccccc1 (stereo unspecified)	?	23µM*	13%	-40
Cc1nc(-c2ccccc2)nc(Cl)c1Cl	?	-7%[46.1 µM]	12%	-17
O=C(O)c1c(Cl)c(Cl)c(Cl)c(Cl)c1-c1c2cc(I)c(=O)c(I)c-2oc2c(I)c(O)c(I)cc12	47%	?	.	?
O=C(O)C1=C(O)CCCC1	2%	.	.	.
Cc1ccc(-n2c(=O)[nH]c3cc(C(=O)NCCc4ccccc4)ccc3c2=O)cc1	-1%[46.1 µM]	-9%[46.1 µM]	-13%	-16
CCOC(=O)c1ccccc1NC(=O)N1CCOc2ccc(Cl)cc21	.	8%[46.1 µM]	-29%	-61*
Cc1cn2c(=O)cc(COC(=O)c3cccc(NC(=O)c4ccccc4C)c3)nc2s1	.	15%[46.1 µM]	-6%	?
COc1ccc(-c2csc(-c3cccnc3)n2)cc1C	-14%	5%	27%	-103*
O=S(=O)(NC1CCCC1)OCC(Cl)(Cl)Cl	.	.	24%	-63*
COc1ccc(C(CNC(=O)Cc2ccccc2Cl)N2CCCCC2)cc1 (stereo unspecified)	4µM*	-11%[46.1 µM]	-1%	-37
COc1ccc(Br)cc1CNCc1c(C(=O)O)c(C)n(Cc2ccccc2C)c1C	-20%[46.1 µM]	-2%[46.1 µM]	1%	1
COC(=O)C1=C(C(=O)OC)[C@@H]2N(C)c3ccccc3[C@@]23CCC(=O)N(Cc2ccc(OC)cc2)C3=N1	-9%[14.2 µM]	.	.	.
COc1cc2c(OC(C)=O)c3c(c(-c4ccc5c(c4)OCO5)c2cc1OC)C(=O)OC3	.	.	0%	-93*
Brc1ccc2c(c1)C(c1cccs1)=NNC(c1cccnc1)=N2	?	-13%	-24%	-30
Fc1ccc(C(CCCn2nnc(-c3cccnc3)n2)c2ccc(F)cc2)cc1	?	-8%	?	-76*
COc1ccc(NC(=O)COCC(=O)Nc2ccc(C)cc2)cc1	.	.	4%	-19
O=S1(=O)C=C[C@H](COCc2ccccc2)N1	.	.	-24%	-10
SMILES	Marburg entry inh	LASV entry inh	FMDV antiviral	HCMV antiviral
Cc1ccc(Cl)cc1N1CCN(C(=O)C2CCN(S(C)(=O)=O)CC2)CC1	?	-28%[46.1 µM]	?	-64*
CCOc1ccccc1-c1nc(SCC(=O)c2ccc(OC)c(Br)c2)n[nH]1	11%[46.1 µM]	30%[46.1 µM]	-23%	0
O=C(O)C1CCN(c2nc(-c3ccccc3)c3cc(Br)ccc3n2)CC1	27%	?	-21%	-29
O=C(N/N=C/CCc1ccccc1)c1ccc(CN2c3cccc4cccc(c34)S2(=O)=O)cc1	-24%	5%	40µM*	?
Cc1cc(NC(=O)NC(=O)c2ccccc2NC(=O)CN)ccc1Oc1ncc(Br)cn1	?	0%	-5%	-84*
CCC(Sc1nc2ncccc2[nH]1)C(=O)Nc1cccc(OC)c1 (stereo unspecified)	.	22%[46.1 µM]	-14%	9
CCOc1ccc2nc(N3CCCC(C(=O)NCCc4ccc(OCC)c(OCC)c4)C3)sc2c1 (stereo unspecified)	-12%[46.1 µM]	.	10%	39
O=c1cc2oc3cc(O)c(O)cc3c(-c3ccccc3[N+](=O)[O-])c-2cc1O	.	.	?	-64*
Cc1cc(-c2cc(NC=O)c3ncc(-c4cccc(C(=O)NCCN(C)C)c4)n3c2)cc(C)c1O	.	.	-1%	9
